CYP2C19 act = activators of human cytochrome P450 2C19 | AID 1025 | recombinant CYP2C19, luciferin-H EGE luminescence; active compounds read high; 0 = fully inhibited enzyme, 1 = untreated enzyme | P33261 | activation factor at 5 µM | 96,000 tested, under 10 active;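 active = activation factor of at least 2 at 5 µM in the primary screen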;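 note: 0 = wells with 2.5 mM tranylcypromine and 1 = vehicle-only wells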
Target sequence (P33261 whole entry, looked up): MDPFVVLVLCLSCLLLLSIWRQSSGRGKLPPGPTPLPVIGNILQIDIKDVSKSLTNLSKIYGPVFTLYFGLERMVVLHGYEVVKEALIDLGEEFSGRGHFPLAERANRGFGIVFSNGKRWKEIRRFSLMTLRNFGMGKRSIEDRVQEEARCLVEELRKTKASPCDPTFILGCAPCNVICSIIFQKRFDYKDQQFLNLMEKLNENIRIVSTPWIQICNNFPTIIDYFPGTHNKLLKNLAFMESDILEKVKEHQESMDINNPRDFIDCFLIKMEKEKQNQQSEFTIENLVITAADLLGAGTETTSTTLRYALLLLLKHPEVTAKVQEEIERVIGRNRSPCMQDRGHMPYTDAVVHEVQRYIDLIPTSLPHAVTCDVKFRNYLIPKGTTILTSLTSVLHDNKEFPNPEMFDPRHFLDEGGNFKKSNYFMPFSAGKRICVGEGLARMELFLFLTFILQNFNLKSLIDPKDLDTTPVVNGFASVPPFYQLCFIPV
CYP2C19 inhib = inhibitors of human CYP2C19. actives 21% (n = 96,000). inhibition, % at 5 µM. P33261. CYP2C19 Supersomes, luciferin-H EGE luminescence, 30 min;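 active = CYP2C19 inhibition above a set limit at 5 µM in the primary screen, cut at about 50% in these data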;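 note: plate controls were negative control wells for no effect and 2.5 mM tranylcypromine positive control for full effect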
CYP2C9 act = CYP2C9 (human) activation; P11712; recombinant CYP2C9, luciferin-H conversion, luminescence; active compounds read high; factor 1 = untreated enzyme, 0 = blocked; activation factor at 5 µM; actives 1.4% (n = 96,000);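 active = activation factor of 2 or more for CYP2C9 at a 5 µM dose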;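 note: 0 = sulfaphenazole-blocked wells and 1 = vehicle-only wells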
CYP2C9 inh = human CYP2C9 inhibition. P11712. CYP2C9 Supersomes, luciferin-H conversion, luminescence. inhibition, % at 5 µM. actives 20% (n = 96,000). AID 777;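 active = blocking of liver enzyme CYP2C9 beyond about 50% at 5 µM, limit read from the data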
Cav32 inh = inhibitors of human Cav3.2 T-type calcium channel; O95180; Cav3.2-expressing cells, Fluo-4 calcium fluorescence FDSS; active compounds read low; B-score at 10 µM; actives 4% (n = 100,000); AID 449739;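 active = single-dose well whose peak fluorescence ratio is a statistical outlier from its plate by either plate-standardised score or position-corrected B-score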
* marks the source's active call; other numbers are inactive results; . = no result shown. An excerpt weighted towards active compounds, which were near 27% of everything screened.

SMILES	CYP2C19 act	CYP2C19 inhib	CYP2C9 act	CYP2C9 inh	Cav32 inh
O=C1C2C3CCCC3=C3CCCC3C2C(=O)N1c1ccc(Cl)cc1 (configuration not stated)	0.2	75*	0.5	54*	.
Cc1cccc(C(=O)N2CCN(c3ccc(C(F)(F)F)cn3)CC2)c1C	0.3	74*	0.6	39	-4.7*
COC(C(=O)Nc1ccc(F)c(F)c1)c1ccccc1 (configuration not stated)	.	.	.	.	-0.034
COc1cc(C)c(S(=O)(=O)N2CCCC2)cc1C	0.1	88*	1.5	-46	0.0046
Cc1csc(C2=C(O)CN(c3ccc4c(c3)OCCOCCOCCOCCO4)C2=N)n1	1	3	1	3	0.15
COc1ccc(-c2ccnc3nc(-n4cccc4)nn23)cc1	0.7	26	0.5	51*	-1
CCCCNC(=O)c1ccc(CS(=O)(=O)c2ccc(OC)cc2)o1	0.9	11	1	-1	0.86
Cc1nc(NCCCn2ccnc2)c2oc3ccccc3c2n1	0.2	85*	0	96*	2.2
Cc1ccnc(NC(=O)CSc2cc(=O)n(C)c3ccccc23)c1	2.3*	-127	3.1*	-209	0.53
CCOC(=O)C(C(=O)Nc1ccccn1)C1CCCCC1 (configuration not stated)	0.8	16	0.6	41	-0.77
COC(=O)c1cc(C)sc1NC(=O)c1cccnc1	1.2	-15	1.2	-20	-0.95
CCOc1ccc(C2Nc3ccc4ccccc4c3-c3c2c(=O)oc2ccccc32)cc1 (configuration not stated)	0.5	52*	0.2	84*	0.096
COc1ccc(C(=O)/C=C(\C)NCc2ccc3c(c2)OCO3)cc1	0.8	24	0.7	26	-2.3
COc1ccc(-c2nn(C)c(=O)c3ccccc23)cc1NC(=O)Cn1nc(-c2ccccc2)c2ccccc2c1=O	0.6	45	0.3	72*	0.25
O=C(NCc1ccc2c(c1)OCO2)c1nn2cccnc2c1Cl	0.6	41	0.9	12	-0.2
CCOc1ccc2cc(S(=O)(=O)N3CCN(C)CC3)ccc2c1	.	.	.	.	0.0095
CCC1=C/C(=C/N(C)c2ccccc2)C(=O)S1	0.9	9	0.9	13	-1.9
CCOc1cccc(N2C(=O)CC(n3cnc4ccccc43)C2=O)c1 (configuration not stated)	1	4	1.1	-6	0.31
CCN(CC)S(=O)(=O)c1ccc(-c2nnc(SCC(=O)N3c4ccccc4CC3C)o2)cc1 (configuration not stated)	1.1	-8	1	4	-1.7
COC(=O)Cc1[nH]nc2c1C(C1C=CCCC1)C(C#N)=C(N)O2 (configuration not stated)	0.3	70*	0.4	60*	0.99
CC(NC(=O)c1ccc(CS(=O)(=O)c2cccc(C(F)(F)F)c2)o1)c1ccc2c(c1)OCCO2 (configuration not stated)	0.4	64*	0.4	62*	-2.1
CCN(c1cccc(C)c1)S(=O)(=O)c1cnc[nH]1	0	97*	0	98*	-0.98
Cc1ccc(CO/N=C\Cc2snc(Sc3ncc(C(F)(F)F)cc3Cl)c2C#N)cc1	0.5	52*	1.2	-19	-1.8
CC(C)C(NS(=O)(=O)c1ccc(Br)s1)C(=O)O (configuration not stated)	1.1	-6	1.1	-10	.
O=C1C=C(c2ccccc2)OC2(CCCC2)O1	0.4	63*	1.1	-12	-0.14
SMILES	CYP2C19 act	CYP2C19 inhib	CYP2C9 act	CYP2C9 inh	Cav32 inh
O=C(COC(=O)C1(c2ccc(F)cc2)CCCC1)N1CCN(C(=O)c2ccco2)CC1	0.3	73*	0.2	82*	-5.4*
Cc1sc(C(=O)NCc2cccnc2)c2nc(C)n(CC(=O)NCc3cccnc3)c(=O)c12	0.4	59*	0	97*	0.2
CCC(=O)N1CCc2cc(S(=O)(=O)Nc3ccc4c(c3)OCCO4)ccc21	0.7	33	0.4	58*	-0.54
c1ccc(-n2nnc(-c3cccnc3)n2)cc1	.	.	.	.	-0.51
Cc1csc(C(C#N)C(=O)c2cc3ccccc3o2)n1 (configuration not stated)	1	4	0.4	60*	.
O=S(=O)(Nc1ccccc1F)c1ccc2nsnc2c1	0.4	63*	0.6	38	0.054
COc1cc2c(cc1OC)CN(CC(=O)NC(=O)NCc1ccco1)CC2	1	-1	1	-1	0.24
C=CCN1C(=O)C2(C(C#N)=C(N)Oc3n[nH]c(CCC)c32)c2ccccc21 (configuration not stated)	1	-2	1	-1	-0.21
Cc1ccc(NS(=O)(=O)c2cc(C(=O)N3CCN(C)CC3)ccc2C)cc1	0.9	10	0.8	21	1.6
Cc1nc([N+](=O)[O-])c(Br)n1CC(=O)c1ccc2ccccc2c1	0.5	54*	0.2	76*	0.8
COc1ccc(CNC(=O)C(c2cccs2)N(Cc2ccco2)C(=O)Cc2cccs2)cc1 (configuration not stated)	.	.	.	.	-7.2*
C=CCC(NC(C)c1ccccc1)c1ccco1 (configuration not stated)	1	0	0.8	20	-1.8
Cc1cccc(-n2nnnc2SCC(=O)c2cc(C)n(CC3CCCO3)c2C)c1 (configuration not stated)	0.1	90*	1.6	-63	-5.4*
Cn1c(NCc2cccc(Br)c2)nc2ccccc21	0.5	54*	0.7	31	-2.5
CCn1c(SCC(N)=O)nnc1-c1ccc(OC)c(OC)c1	1	-1	1.1	-12	0.77
CCc1ccc2c(c1)/C(=N/N(C)C(=S)NC)C(=O)N2	0.5	52*	0.9	11	.
CCCCOC(=O)C1=C(C)NC2=C(C(=O)CCC2)C1c1cc(OC)ccc1OC (configuration not stated)	0.4	63*	0.2	85*	.
COCCn1c(SCc2nc3ccccc3c(=O)[nH]2)nnc1-c1ccncc1	0.5	52*	0.6	38	0.57
O=S(=O)(Nc1cccc(C(F)(F)F)c1)c1cnc[nH]1	0	98*	0	100*	0.22
COc1ccc(-n2c(Cc3cccn3C)nnc2SCC(=O)Nc2cc(Cl)ccc2OC)cc1	0.8	19	0.8	15	-7.5*
CCc1nnc(N/N=C/c2c(Cl)cccc2Cl)n1N	0.4	63*	1.1	-11	0.12
O=C(O)c1cccc(-c2nnn(Cc3ccccc3Cl)n2)c1	.	.	.	.	1.2
CCOC(=O)C[C@H]1c2ccccc2S(=O)(=O)N1Cc1cc(OC)c(OC)c(OC)c1	.	.	.	.	1.1
CCOC(=O)c1[nH]c(C)c(/C=N/O)c1C	0.9	10	1.4	-39	0.071
CCN1CCN(C(=O)CCCCCn2c(=O)[nH]c3cc(C(=O)OC)ccc3c2=O)CC1	1	5	1	-3	0.2
CN(C)C(=O)CSc1nnc(Cc2ccccc2)n1Cc1ccco1	.	.	.	.	-0.077
COC(=O)c1ccc(-n2nnnc2SCC(=O)N2CCCCC2)cc1	0.7	26	0.4	55*	1.4
CCC(=O)c1ccc(O)c(CC=C(C)C)c1	0.4	58*	0.4	64*	-0.4

Screens as filed in PubChem.
